Entries with a potency or affinity are not part of this list.
Columns and labels:
Staphylococcus aureus = conditions: Concentration 20 uM; ASSAY_TEST Inhibition of Bacterial Growth; detection method Absorption (OD600); MEDIA CAMHB; plate type 384well; NBS; CORNING #3640; time 18 hr
Escherichia coli = conditions: Concentration 20 uM; ASSAY_TEST Inhibition of Bacterial Growth; detection method Absorption (OD600); MEDIA CAMHB; plate type 384well; NBS; CORNING #3640; time 18 hr

SMILES	Inhibition (Staphylococcus aureus)	Inhibition (Escherichia coli)
Brc1c(NC2=NCCN2)ccc2nccnc12 [BRIMONIDINE]	7.02%	-2.73%
CC(O)(CS(=O)(=O)c1ccc(F)cc1)C(=O)Nc1ccc(C#N)c(C(F)(F)F)c1 (configuration not stated) [BICALUTAMIDE]	-1.51%	6.59%
CC(=O)OC1C([N+]2(C)CCCCC2)C[C@H]2C3CC[C@H]4C[C@H](OC(C)=O)C([N+]5(C)CCCCC5)CC4(C)[C@H]3CCC12C.[Br-].[Br-] (some centres not stated)	8.65%	6.22%
COc1ccc2[nH]cc(C3=CCNCC3)c2c1.COc1ccc2[nH]cc(C3=CCNCC3)c2c1.O=C(O)CCC(=O)O	16.86%	5.51%
COC(=O)N1CCN(C(=O)Cc2ccc(Cl)c(Cl)c2)C(CN2CCCC2)C1.O=C(O)/C=C/C(=O)O (configuration not stated)	12.27%	2.23%
Fc1ccc([C@@H]2CCNC[C@H]2COc2ccc3c(c2)OCO3)cc1.O=C(O)/C=C\C(=O)O	0.49%	6.75%
CN1[C@@H]2CC[C@H]1CC(OC(=O)C(CO)c1ccccc1)C2 (some centres not stated)	1.53%	-5.78%
NC(=O)OCCCc1ccccc1 [PHENPROBAMATE]	11.43%	2.85%
COCCCOc1ccnc(C[S+]([O-])c2nc3ccccc3[nH]2)c1C (configuration not stated) [RABEPRAZOLE]	10.37%	7.16%
O=C1Nc2ccc(Cl)cc2C(c2ccccc2Cl)=NC1O (configuration not stated) [LORAZEPAM]	-3.94%	2.56%
Cl.NCCc1ccc(O)c(O)c1 [DOPAMINE HYDROCHLORIDE]	8.23%	-5.62%
Cl.O=C1CC2(CCCC2)CC(=O)N1CCCCN1CCN(c2ncccn2)CC1 [BUSPIRONE HYDROCHLORIDE]	17.44%	4.5%
C[C@]12CC[C@H]3[C@@H](CCC4=CC(=O)CC[C@@H]43)[C@@H]1CC[C@@H]2O [NANDROLONE]	-0.13%	1.44%
COc1cc(N)c(Cl)cc1C(=O)NC1CN2CCC1CC2.Cl.O (configuration not stated) [ZACOPRIDE HYDROCHLORIDE]	-3.02%	7.58%
CC(C(=O)O)c1ccc(-c2ccccc2)c(F)c1 (configuration not stated) [FLURBIPROFEN]	10.54%	-5.67%
CC(C)NCC(O)COc1cccc2[nH]ccc12 (configuration not stated) [PINDOLOL]	7.44%	5.35%

Reference: ChEMBL document CHEMBL4513141, “CO-ADD screening of NIH (USA) - Clinical Collection” (2021)
